ChEMBL document CHEMBL3988442, “University of Dundee, Small-Polar-MMV Screening Library” (2021)
About 1,000 (1.4%) of roughly 69,000 compounds showed an effect of 50% or more. This excerpt belongs to a sample that is enriched for strong results.

Tested on: Leishmania donovani
Experiment: Leishmania intramacrophage assay
Assay type: functional, organism-based
Set-up: scale not given: in the data most compounds retested in dose-response had high values

CC1CN(C(=O)c2cccc(OCc3cscn3)c2)CCO1 (centres undefined)
Percent Effect (30 µM): 15.03%

CNC(=O)CN([C@H]1C[C@H]2CCOC[C@H]2C1)S(=O)(=O)c1ccccc1
Percent Effect (30.3 µM, […]): -15.54%

O=c1oc(-c2cccs2)nn1CC1(O)CCCCC1
Percent Effect (30.3 µM, […]): -0.7487%

COc1cccc2c1OCC(NCCCOc1cccnc1)C2 (centres undefined)
Percent Effect (30.3 µM, […]): 0.7744%

O=C(O)C(F)(F)F.c1ncn(Cc2cn3c(n2)CN(CC2CCCC2)CC3)n1
Percent Effect (30.3 µM, […]): -12.84%

CC(NCC1(N(C)C)CCOCC1)c1ccc(SC(F)F)cc1 (centres undefined)
Percent Effect (30.3 µM, […]): 43.5%

CCc1ccc(C(=O)N2CC(C(=O)NC(C)C)C3(CCOCC3)C2)cc1 (centres undefined)
Percent Effect (30.3 µM, […]): 20.17%

CN(C)C(=O)c1cnc2n1CCN(Cc1ccsc1)C2.O=C(O)C(F)(F)F
Percent Effect (30.3 µM, […]): 24.8%

Cc1ccc(C(=O)NCC(C)Cn2cccn2)c(=O)[nH]1 (centres undefined)
Percent Effect (30.3 µM, […]): 5.92%

Cc1ccc(C(=O)NC(C)Cn2cccn2)c(=O)[nH]1 (centres undefined)
Percent Effect (30.3 µM, […]): 61.08%

Cc1ccc(C(=O)OC(C)Cn2cccn2)c(=O)[nH]1 (centres undefined)
Percent Effect (30.3 µM, […]): 9.557%

CCC(O)CN1CCN(C(=O)c2ccn(C)c(=O)c2)CC1 (centres undefined)
Percent Effect (30 µM): 25.79%

CSCCC(Nc1nc(C)cc(C)n1)C(=O)NC(C)(C)CO (centres undefined)
Percent Effect (30.3 µM, […]): -4.466%

COC1CCCN(C(=O)Nc2nc(C)n(C)n2)C1 (centres undefined)
Percent Effect (30 µM, 30.03 µM): 27.05%

O=C(NCCCN1CCc2ccccc2C1)c1cccnc1O
Percent Effect (30 µM, 30.03 µM): 26.46%

O=C(c1ccoc1)N(Cc1cccnc1)C1CC1
Percent Effect (30.3 µM, […]): 22.13%

O=C(c1ccoc1)N(Cc1ccncc1)C1CC1
Percent Effect (30.3 µM, […]): 53.31%

O=C(c1ccoc1)N(Cc1ccccn1)C1CC1
Percent Effect (30.3 µM, […]): -9.366%

CSc1ccc(-c2nc(CN3CCNCC3C)c(C)o2)cc1 (centres undefined)
Percent Effect (30.3 µM, […]): 81.77%

CSc1ccc(-c2nc(CN3CCC(CN)C3)c(C)o2)cc1 (centres undefined)
Percent Effect (30.3 µM, […]): 98.64%

CNC(=O)C1CCN(Cc2nc(-c3ccc(SC)cc3)oc2C)C1 (centres undefined)
Percent Effect (30.3 µM, […]): 7.886%

CSc1ccc(-c2nc(CN3C[C@@H](C)NC[C@@H]3C)c(C)o2)cc1
Percent Effect (30.3 µM, […]): 42.57%

CSc1ccc(-c2nc(CN3CCC(C(N)=O)CC3)c(C)o2)cc1
Percent Effect (30.3 µM, […]): -4.149%

CSc1ccc(-c2nc(CN3CCC(NC(C)=O)CC3)c(C)o2)cc1
Percent Effect (30.3 µM, […]): 13.21%

CNS(=O)(=O)c1cc(C(=O)NC2COc3ccccc3C2)ccc1OC (centres undefined)
Percent Effect (30.3 µM, […]): -9.324%

CN(C)C(=O)c1cccc(CCNc2ccccc2S(C)(=O)=O)c1
Percent Effect (30.3 µM, […]): 7.886%

CN(Cc1cn(C2CCNCC2)nn1)CC1CCCO1 (centres undefined)
Percent Effect (30.3 µM, […]): 7.398%

CCN(Cc1cn(CC2CCNCC2)nn1)CC1CCCO1 (centres undefined)
Percent Effect (30.3 µM, […]): 62.19%

CN(Cc1cn(CC2CCNCC2)nn1)CC1CCCCO1 (centres undefined)
Percent Effect (30.3 µM, […]): -23.25%
